Consider 7 compounds from PubChem BioAssay (NCATS).

Inconclusive results are not listed. The source made the active and inactive calls. The call rests on the fitted dose curve; in most records, active means well fitted curve in the direction sought with a large enough effect; inconclusive means small, poorly fitted or top-dose-only effect, or another doubt; inactive means no such curve, though single readings can be large; an effect the other way counts as inactive or inconclusive.

Assay [1] relates to Zika virus NS2B-NS3 protease (linked construct). Kind of assay: Primary screen NINDS Rhodamine qHTS for Zika virus inhibitors (AID 1347160). Further: nearly all actives have a fitted effect of over 55% in size. Further: potency means the concentration at half of the fitted maximal effect. In a few lines: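 Kinetic fluorescence (Ex 480 nm, Em 540 nm) over 15 min with 1.5 microM Rhodamine110 peptide and 25 nM linked protease.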
Background: In qHTS, concentration-response curves come from the screen itself.

Assay [2] can be described thus: SW1088 Cancer Cell Toxicity qHTS against the NCATS CANVASS Library (AID 1347350). Further: nearly all actives have a fitted effect of over 75% in size. In a few lines: (§1)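 ATP content after 72 h treatment, detected by CellTiter-Glo luminescence (15min room-temperature development), reflects cell viability. Wells contained 1000 cells and received compounds at 11 concentrations.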
The nature of assay [3]: COV-362 Cancer Cell Toxicity qHTS against the NCATS CANVASS Library (AID 1347352). Further: series mostly up to about 38 µM. The gist of the method:
(§2)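 Cells at 1000/well were given compound 4 h after plating in an 11-point series. Viability was read by CellTiter-Glo luminescence after 72 h at 37 degrees C.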

Assay [4] in a line: A2780 Cisplatin Sensitive Ovarian Cancer Cell Toxicity qHTS against the NCATS CANVASS Library (AID 1347353). Further: nearly all actives have a fitted effect of over 60% in size. The gist of the method: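 A2780 cells, 750/well, settled 4 h at 37 °C, then treated with an 11-point compound series for 72 h. Viability was read as ATPLite luminescence after 10 min at room temperature, with bortezomib as control.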
Assay [5] can be described thus: UWB1.289-WTBRCA1 Cancer Cell Toxicity qHTS against the NCATS CANVASS Library (AID 1347354). In a few lines: as §2
The test system of assay [6] is NAD(P)H diaphorase (Clostridium kluyveri). Kind of assay: Diaphorse counterscreen qHTS: Assay Interference Panel against the NCATS CANVASS Library (AID 1347362). The gist of the method: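 Counterscreen for coupling-enzyme interference: resorufin fluorescence from resazurin/NADH turnover, read after 5 min at room temperature. Compounds were tested over an 11-point series after 15 min dark preincubation with diaphorase in PBS-Tween.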
(In general: The purpose of a counterscreen is to sort out artefacts and off-target activity.)

Assay [7] in a line: KB-8-5-11 Cancer Cell Toxicity qHTS against the NCATS CANVASS Library (AID 1347364). Further: nearly all actives have a fitted effect of over 75% in size. The gist of the method:
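KB-8-5-11 cells, 500/well in DMEM + 10% FBS, given compounds in an 11-point series. Incubated 72 h at 37 °C. Viability by CellTiter-Glo luminescence. Confirmation also run with 1 uM tariquidar.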

Assay [8] is described as follows: SDT Cancer Cell Toxicity qHTS against the NCATS CANVASS Library (AID 1347365). Further: nearly all actives have a fitted effect of over 60% in size. Further: potency means the concentration at half of the fitted maximal effect. The gist of the method:
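SDT dog glioma cells (500/well) exposed to an 11-point compound series for 72 hr at 37C, 5% CO2. Cytotoxicity read as ATP content by CellTiterGlo luminescence; bortezomib titration as control.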

A short description of assay [9]: G06 Cancer Cell Toxicity qHTS against the NCATS CANVASS Library (AID 1347368). Further: nearly all actives have a fitted effect of over 60% in size. In a few lines: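 G06 dog glioma cells, 500 per well, exposed 72 hr at 37C, 5% CO2 to compounds in an 11-point series. Cytotoxicity read as ATP content by CellTiterGlo luminescence.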
Assay [10] has as its target Nuclear receptor subfamily 1 group I member 3 (Homo sapiens) (UniProt Q14994). Kind of assay: qHTS for Constitutive Androstane Receptor (CAR) Antagonist screened against the NCATS CANVASS Library (AID 1347372).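 Further: cells stimulated with 50 nM CITCO agonist so inhibition reflects antagonism; luciferase from CYP2B6 promoter reporter driven by hCAR in HepG2 cells; series mostly up to about 46 µM.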 The gist of the method: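 HepG2-CYP2B6-hCAR double-stable cells plated, 4hr attach; cpd pin-transferred; CITCO 50 nM final; 24hr 37C/5% CO2; CellTiter-Fluor 1hr (fluorescence), then ONE-Glo luminescence.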

The nature of assay [11]: qHTS for Hypoxia signaling pathway (HIF-1) agonists against the NCATS CANVASS Library (AID 1347375). In a few lines: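 HRE-bla ME-180 cells (0.5% dialyzed FBS) were pre-incubated 5 hrs at 37C, then exposed to compounds in an 11-point series for 17 hrs. Read-out was CCF4-AM beta-lactamase FRET (460/530 nm emissions), with CellTiter-Glo viability in the same wells.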
Assay [12] in a line: DH5-alpha competent E. coli microbial cell viability qHTS against the NCATS CANVASS Library (AID 1347377). As to conditions: outcome: dose series up to 46.1 µM unless noted. In a few lines: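 DH5-alpha E. coli suspension was exposed to an 11-point compound series overnight at 37 °C. Viable cells quantified by ATP luminescence (BacTiter-Glo) after 20 min at room temperature.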

The nature of assay [13]: qHTS for Activators of p53 Stress Response Pathway screened against the NCATS CANVASS Library (AID 1347388). The gist of the method: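 Beta-lactamase reporter driven by p53 response elements in HCT-116 cells, read as the 460 nm/530 nm emission ratio after CCF4 loading, following 16 h of exposure to an 11-point series. Cell viability was measured in the same wells by CellTiter-Glo luminescence.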

Assay [14] is described as follows: qHTS assay for small molecule disruptors of mitochondrial membrane potential screened against the NCATS CANVASS Library (AID 1347389). Further: nearly all actives have a fitted effect of over 60% in size. Further: potency means the concentration at half of the fitted maximal effect. In a few lines:
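HepG2 cells (2,000/well) plated overnight, then exposed to compounds in 11-point qHTS series for 1 h at 37C before 30 min Mito-MPS dye; depolarization read as fall in red aggregate (590 nm) to green monomer (535 nm) fluorescence.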

Assay [15] can be described thus: qHTS for activators of dead-cell proteases activity screened against the NCATS CANVASS Library (AID 1347392).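 Further: luminescence from protease leaking out of membrane-damaged cells cleaving impermeant substrate; rising signal means more cytotoxicity.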 The gist of the method: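 Compounds are pin-transferred onto attached HepG2 cells, giving 11 final concentrations. After 5 h at 37C, AAF-aminoluciferin reagent is added and luminescence is recorded at room temperature.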
Assay [16] is described as follows: qHTS for inhibitors of Wild type Zika virus screened against the NCATS CANVASS Library (AID 1347396).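 Further: ATP luminescence of surviving cells so rescue from viral cell killing; series mostly up to about 46 µM.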 The gist of the method:
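Protection against wild-type Zika cytopathic effect is measured in African green monkey Vero 766 cells exposed to an 11-point compound series. Surviving cells are quantified by CellTiter Glo luminescence after 72 h.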

Assay [17] can be described thus: Redox Reaction Profiling qHTS: Assay Interference Panel against the NCATS CANVASS Library (AID 1347401). Further: potency means the concentration at half of the fitted maximal effect. The gist of the method: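 Cell-free redox surrogate: 5 uM resazurin + 200 uM DTT, 50 mM HEPES pH 7.3/50 mM NaCl; cpds pinned, 11-pt qHTS; Ex525/Em598 read t0 and t=15 min, dark.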
The nature of assay [18]: Panc-1005 Cancer Cell Toxicity qHTS against the NCATS CANVASS Library (AID 1347349). The gist of the method: as §1
Assay [19] in a line: qHTS for activators of Nrf2/ARE signaling pathway screened against the NCATS CANVASS Library (AID 1347391). Further: nearly all actives have a fitted effect of over 60% in size. Further: potency means the concentration at half of the fitted maximal effect. The gist of the method:
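ARE-bla HepG2 beta-lactamase reporter cells exposed to compounds for 16 h at 37C; CCF4 substrate 2 h, fluorescence at ex 405 nm, em 460/530 nm. Viability by CellTiter-Glo luminescence.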

Assay [20] is described as follows: HEK-293 Cancer Cell Toxicity qHTS against the NCATS CANVASS Library (AID 1347355). Further: series mostly up to about 46 µM; nearly all actives have a fitted effect of over 65% in size. The gist of the method:
as §2

Sequence of Nuclear receptor subfamily 1 group I member 3 (Homo sapiens) (Q14994 whole entry, looked up): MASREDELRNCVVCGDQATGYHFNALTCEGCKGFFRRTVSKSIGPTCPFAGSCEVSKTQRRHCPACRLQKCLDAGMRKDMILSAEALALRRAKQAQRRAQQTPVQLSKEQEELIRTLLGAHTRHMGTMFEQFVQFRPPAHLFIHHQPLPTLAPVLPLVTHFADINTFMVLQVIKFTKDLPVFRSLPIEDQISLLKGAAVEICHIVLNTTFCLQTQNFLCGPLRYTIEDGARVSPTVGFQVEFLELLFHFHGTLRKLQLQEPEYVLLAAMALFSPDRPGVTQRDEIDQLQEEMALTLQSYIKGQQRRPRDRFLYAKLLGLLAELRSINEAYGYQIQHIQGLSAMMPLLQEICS

Take `C/C=C1/CC[C@@H]2c3[nH]c4ccccc4c3CCN2C1`: the Potency entry in [1], in assay [2], in assay [3], in assay [4], in [5] and in [6] was “inactive” throughout. Further, the Potency result in [7], in assay [8], in assay [9], in assay [10], in assay [11] and in assay [13] was “inactive” throughout. For the same compound, the Potency entry in assay [14], in assay [15], in assay [16] and in assay [17] was “inactive” each time. For the same compound, the compound was called inactive in [12].
As to `CO[C@@H]1[C@H](O)[C@@H](C)O[C@@H](OC[C@H]2/C=C/C=C/C(=O)C(C)C[C@H](C)C(O[C@@H]3O[C@H](C)CC4(OC(=O)O[C@@H]4C)C3O)[C@@H](C)/C=C/C(=O)OC2C)[C@@H]1OC` (stereo partly drawn), the Potency in assay [1] was 49.3 µM (active); in [19] it was 14.8 µM (active). Also, the Potency result in assay [18], in assay [2], in assay [3], in assay [4], in assay [5] and in [6] was “inactive” each time. Moreover, the Potency result in assay [7], in [8], in assay [10], in assay [11], in assay [13] and in assay [14] was “inactive” throughout. Further, the Potency result in assay [15], in assay [16] and in assay [17] was “inactive” in each case. The compound was called inactive in assay [12].
With `COc1cc(O)c2c3c(c(O)cc(C)c13)C(=O)OC2`, the Potency result in assay [18], in [2], in [3], in [4], in assay [5] and in assay [20] was “inactive” each time. Further, the Potency result in assay [7], in [8], in [9], in assay [10], in [11] and in [13] was “inactive” throughout. The Potency entry in [15] and in assay [16] was “inactive” in each case. Also, the compound was called inactive in assay [12]. Further, the Potency in assay [14] is 18.6 µM (active); in [17], 21.5 µM (active).
In the case of `C=C[C@]1(C)CC[C@@H]([C@H](C)C(=O)OCC)O1`, the Potency in assay [1] is 27.2 µM (active). Moreover, the Potency entry in assay [18], in [2], in assay [3], in assay [5], in [6] and in [11] was “inactive” throughout. Moreover, the Potency result in [13], in assay [15], in [16] and in assay [17] was “inactive” each time. Further, the result in [12] was inactive.
Turning to `O=C(O)CC1OC(=O)c2c(O)cccc21` (stereo not drawn), the Potency result in [18], in assay [2], in assay [3], in assay [4], in assay [5] and in assay [6] was “inactive” in each case. Moreover, the Potency entry in [7], in [10], in assay [11], in [13], in [14] and in [19] was “inactive” throughout. In addition, the Potency entry in assay [15], in [16] and in [17] was “inactive” each time. For the same compound, the Potency in assay [8] is 0.0132 µM (active). Also, the call in assay [12] was inactive.
In the case of `O=C(O)CC1OCc2c(O)cccc21` (stereo not drawn), the Potency entry in assay [18], in assay [2], in [3], in assay [4], in assay [5] and in [20] was “inactive” in each case. Also, the Potency result in assay [6], in assay [7], in assay [8], in assay [9], in assay [10] and in [11] was “inactive” each time. Besides, the Potency entry in assay [13], in [14], in assay [19], in [15], in assay [16] and in assay [17] was “inactive” each time. Besides, in [12], the compound was called inactive.
Turning to `COc1ccc([C@@H]2c3cc(OC)c(OC)cc3C(=O)C(C)C2C)cc1OC` (stereo partly drawn), the Potency result in [1], in [18], in [2], in [3], in assay [5] and in [20] was “inactive” each time. In addition, the Potency result in [6], in assay [7], in assay [8], in assay [9], in assay [10] and in assay [11] was “inactive” each time. The Potency result in [13], in assay [14], in [15], in assay [16] and in assay [17] was “inactive” each time. Also, in assay [12], the compound was classed as inactive.
